# Reference: PubChem BioAssay (NCI)
# About 83,000 compounds went through this panel and 20% of them were active in at least one assay; those are over-represented in the sample as a whole.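 Cell lines were cultured in 96-well plates, exposed to a single compound concentration, and assessed for percent growth 48 hours later.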 Values without a mark were called inactive. Calls of active or inactive are those of the source.
# System: MDA-MB-435 melanoma
# Assay: NCI-60 one-dose screen, 48 h (100 = growth as untreated, 0 = no growth, -100 = all killed)
# Settings: 10 µM unless noted
# Description: Growth inhibition of the MDA-MB-435 human Melanoma tumor cell line is measured as a screen for anti-cancer activity. Cells are grown in 96 well plates and exposed to the test compound for 48 hours. Compounds are tested at a single concentration, which is 10^-5 M for most compounds. The reported endpoint is percent growth (GI% or GIPRCNT), where numbers from 0 - 100% represent growth inhibition, and numbers from -100% - 0 represent cell death. For example, a value of 40 represents 60% growth inhibition. A value of 0 means no net growth occurred over the course of the experiment. A value of -40 indicates 40% of cells at the beginning of the experiment died by the end of the experiment. A value of -100 means all cells are dead at the end of the experiment.
# NCI-60 Human Tumor Cell Lines Screen was performed using the standard one-dose NCI protocol, which is described in more detail at https://dtp.cancer.gov/discovery_development/nci-60/default.htm.
# Compounds with GIPRCNT values below 10 were considered active. Activity score was based on GIPRCNT using the following formula: […]
# Score is 0 for GIPRCNT values of 100 or above, 50 for GIPRCNT values of 0, and 100 for GIPRCNT values of -100.
row,SMILES,growth
1,O=C1c2c(c3c4cc(Br)ccc4[nH]c3c3ccc4ccccc4c23)C(=O)N1CCO,94.8%
2,CS(=O)(=O)Nc1ccc(-c2nn(-c3ccc(S(C)(=O)=O)cc3)cc2/C=C/C(=O)c2ccc(NC(=O)CO[N+](=O)[O-])cc2)cc1,106%
3,Fc1ccc(-c2cc3nc(C(Cl)Cl)nc(-c4ccccc4)n3n2)cc1,6.42% (active)
4,CC1=C(C)C(=O)C(Nc2cccc(C(F)(F)F)c2)=C(Cl)C1=O,98.5%
5,CC(C)NC(=O)c1cc(-c2ccc(NC(=O)Nc3ccc(N4CCOCC4)c(C(F)(F)F)c3)cc2)nc2cccnc12,67.9%
6,COC(=O)C1CN(S(=O)(=O)/N=C2\NC(=O)NC2=C(Cl)Cl)C1,107%
7,Cc1ccc(/C=C/c2nn3c(-c4ccco4)nnc3s2)cc1C,99.4%
8,c1ccc2c(NCCCN3CCOCC3)c3oc4ccccc4c3nc2c1,-11.9% (active)
9,Cc1ccc2ccc3ccc(C)nc3c2n1.Cc1ccc2ccc3ccc(C)nc3c2n1.Oc1c(Cl)cc(Cl)c2ccc(CN3CCCCC3)nc12.[Ru],-90.5% (active)
10,CC(O)C(NC(=O)C1CCCN1C(=O)CNC(=O)C1CC(=O)NCC(=O)NC(Cc2c[nH]c3ccccc23)C(=O)NC(Cc2ccc(O)cc2)C(=O)NCC(=O)NC(CO)C(=O)NC(CCC(N)=O)C(=O)NC(Cc2c[nH]c3ccccc23)C(=O)N1)C(=O)NCC(=O)NC(CCC(N)=O)C(=O)NC(CCCNC(=N)N)C(=O)NC(CC(=O)O)C(=O)O (stereo not given),100%
11,Cn1cc(-c2cc(N)n3nc(-c4cn(C)c5ccc(F)cc45)cc3n2)c2cc(F)ccc21,5.54% (active)
12,Clc1ccc2oc3c(OCCCn4ccnc4)c4ccccc4nc3c2c1,64.6%
13,Clc1ccc2oc3c(NCCCN4CCOCC4)c4ccccc4nc3c2c1,22%
14,C#Cc1nc(C2=C(C)C(O)CC2)cs1 (stereo not given),105%
15,CCN1CCN(/C(=N\c2sc(-c3ccccc3)nc2-c2ccccc2)c2ccccc2)CC1,88%
16,O=c1[nH]c2ccc(Cl)cc2cc1CSc1ccccc1Nc1nccc(-c2ccc(Cl)cc2)n1,96.8%
17,COc1cccc(-c2nn(-c3ccccc3)cc2-c2ccnc(N3CCN(C(=O)c4ccccc4)CC3)c2)c1,17%
18,CCOC(=O)c1c(Nc2ccccc2)nn2c(N)c(C#N)c(-c3ccc(F)cc3)nc12,81.2%
19,CS(=O)(=O)c1ccc(-c2nc3ccccn3c2-c2nc3ccc([N+](=O)[O-])cc3[nH]2)cc1,94.5%
20,Nc1nc(N)c2c(n1)NC(c1ccc(F)cc1)CC(c1ccc(Nc3nc(NCCO)nc(Nc4ccc(Cl)cc4)n3)cc1)=N2 (stereo not given),-71.4% (active)

row,SMILES,growth
1,CCOC(=O)c1c(Nc2ccccc2)nn2c(N)c(C#N)c(-c3ccc(OC)cc3)nc12,79%
2,CCN1C(=S)N(c2ccccc2)C2NC(=O)N(/N=C/C=C/c3ccccc3OC)C21 (stereo not given),52.6%
3,CN1C(=S)N(C)C2C1NN=C1SC(c3ccccc3)=CC(=O)N12 (stereo not given),74.2%
4,N#Cc1ccc(/C=N/NC(=O)c2[nH]c3ccc(Br)cc3c2-c2ccccc2)s1,1.78% (active)
5,O=C1C2=C(C(=O)c3c(O)cccc31)C(c1ccco1)c1sc(=O)[nH]c1S2 (stereo not given),-45.3% (active)
6,N#Cc1nc(-c2ccccc2)oc1N1CC[C@@H](CO)C1,99%
7,[Cl][Ru].c1ccc(-c2cccc(-c3ccccn3)n2)nc1.c1ccc(-c2ccnc3c2ccc2c(-c4ccccc4)ccnc23)cc1,10.5%
8,O=c1[nH]c2ccccc2cc1CSc1ccccc1Nc1nccc(-c2ccc(C(F)(F)F)cc2)n1,74.6%
9,CC(C)(C)Nc1nc2c(OCCc3ccccc3)cccn2c1-c1ccc(O)cc1,72.5%
10,NS(=O)(=O)c1cccc(Nc2nc(SCC(=O)c3ccc(Cl)cc3)nc3ccccc23)c1,77.6%
11,COc1cc(/C=C/C(=O)c2ccc(C(F)(F)F)cc2)ccc1Oc1nc(NCCO)nc(N2CCOCC2)n1,78.9%
12,Cc1c(NC(=O)CSc2nc3sc4c(c3c(=O)n2-c2ccc(Cl)cc2)CCCC4)c(=O)n(-c2ccccc2)n1C,88.3%
13,N#Cc1c(-c2ccc(Cl)cc2)nc(SCc2ccc([N+](=O)[O-])cc2)nc1N1CCNCC1,-63.3% (active)
14,COc1cc(/C=C/C(=O)c2cc(OC)c(OC)c(OC)c2)ccc1OCc1ccccc1,45.9%
15,COc1ccc(NC2=C(Cl)C(=O)C(C)=C(C)C2=O)cc1OC,103%
16,COc1cc2cc(Oc3ccc(NC(=O)c4cccc(C(F)(F)F)c4)cc3)c(C)nc2cc1OCCN1CCCCC1,-86.6% (active)
17,CCOC(=O)c1c(Nc2ccccc2)nn2c(-c3ccco3)c(C#N)cnc12,93%
18,COc1cc(/C=C/C(=O)c2ccc(Cl)cc2)ccc1Oc1nc(NCCO)nc(N2CCOCC2)n1,109%
19,Cc1cc(=O)oc2cc(OCCCOc3ccc(/C=C/C(=O)Nc4ccc(Cl)cc4)cc3)ccc12,61.1%
20,O=C1Nc2ccc(Cl)cc2/C1=C/c1ccc(OCC(=O)c2ccc(Br)cc2)cc1,99.1%
